About 50,000 (12%) of roughly 420,000 compounds were called active. Where a call stands in place of a potency, no number is given. Another 26% or so got no clear call; they are omitted. The call rests on the fitted dose curve; in most records, active means well fitted inhibition curve with a large enough effect; inconclusive means small, poorly fitted or top-dose-only effect; inactive means flat fitted curve, though single readings scatter. Only a selection was taken, and actives are over-represented in it overall.
Test: qHTS for Inhibitors of human tyrosyl-DNA phosphodiesterase 1 (TDP1): qHTS in cells in presence of CPT; further: nearly all actives have a fitted effect of over 55% in size
Conditions: chicken DT40 Tdp1-/-;hTDP1 cells + 20 nM CPT, ATP luminescence, 48 h; series mostly up to 46.2 µM
Summary of the method: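 Chicken DT40 Tdp1-/- cells complemented with human TDP1, 400 cells/well, exposed to compounds plus 20 nM camptothecin for at least 48 h at 37 C; viability read as ATP content by CellTiter-Glo luminescence.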
In the case of CCOc1ccc(NC(=O)C(CC(C)C)N2Cc3ccccc3C2=O)cc1 (configuration not stated), the Potency was “inactive”. In the case of CCOC(=O)CSc1nnc(CNc2ccc(F)cc2)o1, the Potency was “inactive”. In the case of CCOc1ccc(N(C)S(=O)(=O)c2cc(-c3cnc(C)o3)ccc2OC)cc1, the Potency was 25.9 µM (active). With CCOC(=O)c1c(NC(=S)Nc2ccccc2C)sc2c1CCC2 the Potency was “inactive”. For CCCCCCNC(=O)O[C@H]1CN(C(=O)OC(C)C)N(C(=O)OC(C)C)[C@@H]2CN(S(=O)(=O)c3ccc(C)cc3)C[C@]12O, the Potency was 18.4 µM (active). In the case of Cc1sc2nc(SCCO)n(-c3ccccc3)c(=O)c2c1C, the Potency was 13 µM (active). With COc1cccc(N(CC(=O)NC2CCCC2)C(=O)Cn2nnc(-c3ccc(C)o3)n2)c1 the Potency was “inactive”. In the case of O=c1[nH]c2c(c(=O)n1-c1ccccc1)CCO2, the Potency was “inactive”. For Cn1c(=O)c2c(n3c4ccccc4nc13)NC(=O)CC2c1cccc(Cl)c1 (configuration not stated), the Potency was “inactive”. With Cc1cccc(NS(=O)(=O)c2ccc([N+](=O)[O-])cc2)n1 the Potency was “inactive”. For Cc1ccc(NC(=O)c2nc(S(=O)(=O)Cc3cccc(C)c3)ncc2Cl)cc1, the Potency was 0.651 µM (active). In the case of Cc1nc(-c2ccccc2)sc1C(=O)/C=C/N(C)C, the Potency was 23.1 µM (active). In the case of CNC(=O)COc1ccc(S(=O)(=O)Nc2ccccc2)cc1, the Potency was “inactive”. For CC(C)(C)C(=O)NC1CC2CCCC(C1)N2C(=O)Nc1ccccc1F (configuration not stated), the Potency was “inactive”. For Cc1ccc(C)c(Nc2nnc(-c3ccc(C)c(S(=O)(=O)N4CCCCC4)c3)c3ccccc23)c1, the Potency was 4.11 µM (active). In the case of COc1ccc(OCC(=O)Nc2nnc(-c3ccco3)s2)cc1, the Potency was “inactive”. In the case of COc1cc(OC)c(NS(=O)(=O)c2cn(C)cn2)cc1Cl, the Potency was “inactive”. With CCOC(=O)CNc1nc(Cl)nc(Nc2ccccc2)n1 the Potency was “inactive”. In the case of COc1ccc(F)cc1C(=O)COC(=O)c1n[nH]c(=O)c2ccccc12, the Potency was “inactive”. For CC(=O)N1CCc2c(sc(NC(=O)CCS(=O)(=O)c3ccccc3)c2C#N)C1, the Potency was 20.6 µM (active). For O=C(CN1CCOCC1)Nc1cc(Cl)ccc1Cl, the Potency was “inactive”. With Cc1nc(CC(=O)NNS(=O)(=O)c2ccc(F)c(Cl)c2)cs1 the Potency was “inactive”. With CC(C)CNS(=O)(=O)c1ccc(C(=O)Nc2ccc3c(c2)OCO3)cc1 the Potency was “inactive”. In the case of COc1ccc(CNC(=O)COC(=O)C(CCSC)N2C(=O)c3ccccc3C2=O)cc1 (configuration not stated), the Potency was “inactive”. For Cc1cccc(NC(=O)c2cc(S(=O)(=O)N3CCC4(CC3)OCCO4)ccc2F)c1, the Potency was “inactive”. For Cc1ccc(C)c(OCCC(=O)OCC(=O)N2CCN(c3ccccc3)CC2)c1, the Potency was “inactive”. In the case of Cc1ccc(CN2CCCOCCS2(=O)=O)cc1, the Potency was “inactive”. In the case of O=C(Nc1ccccc1F)c1ccc(S(=O)(=O)N2CCCCCC2)cc1, the Potency was “inactive”. In the case of Cc1cn(COC/C=C/c2ccccc2)c(=O)[nH]c1=O, the Potency was “inactive”. For Cc1ccc2nc(NC(=O)C3CSC4(C)CCC(=O)N34)sc2c1 (configuration not stated), the Potency was “inactive”. For O=C(COC(=O)c1ccccc1OCCOc1ccccc1)Nc1cccc(Br)c1, the Potency was “inactive”. In the case of CCCCCNC(=O)C(c1ccc(OC)cc1)n1c(=O)c(-c2ccccc2)nc2ccccc21 (configuration not stated), the Potency was 23.1 µM (active). For COCCCNc1nc2c(-c3cccc(C(F)(F)F)c3)nnn2c2ccccc12, the Potency was “inactive”. In the case of COc1ccc(C2Nc3ccc(NC(=O)COC(C)=O)cc3C(=O)N2Cc2ccccc2)cc1COc1ccc(NC(C)=O)cc1 (configuration not stated), the Potency was 17.8 µM (active). With CC1(C(=O)O)CCCN(C(=O)/C=C/c2ccccc2)C1 (configuration not stated) the Potency was “inactive”. With NNc1nnc(NN)c2ccccc12 the Potency was “inactive”. In the case of NN=C(NN=Cc1ccccc1)c1ccccc1, the Potency was 8.2 µM (active). In the case of CC(=O)N/C(=C/c1ccc(OC(F)F)cc1)C(=O)O, the Potency was “inactive”. In the case of CCOC(=O)C1C(c2ccc(O)cc2)NC(=O)NC1(O)C(F)(F)F (configuration not stated), the Potency was “inactive”. In the case of COc1ccc(OCCC(=O)c2ccc(OC)cc2)cc1, the Potency was 2.59 µM (active). For NC(=O)c1ccc(-c2csnn2)cc1, the Potency was “inactive”. For O=Cc1c(Cl)cccc1Cl, the Potency was “inactive”. For COc1cc(CN2CCC(C(N)=O)CC2)ccc1OCc1ccccc1, the Potency was “inactive”. With CSc1cccc(NC(=O)CN2C(=O)COc3ccc(S(=O)(=O)N4CCOCC4)cc32)c1 the Potency was “inactive”. In the case of Cc1ccc2c(CC(=O)NCc3cccs3)coc2c1, the Potency was “inactive”. With CN(Cc1ccccc1)C(=O)CCc1ccccc1 the Potency was “inactive”. For CCN(CC(=O)Nc1ccc(NC(C)=O)cc1)C(=O)C1CC(=O)N(c2ccc3c(c2)OCCO3)C1 (configuration not stated), the Potency was “inactive”. With O=C(NCc1ccccc1)C1CCN(C(=O)Cc2ccccc2)CC1 the Potency was “inactive”. For COc1ccccc1CNS(=O)(=O)c1cc2c3c(c1)CCC(=O)N3CCC2, the Potency was “inactive”. With Cc1noc(C)c1S(=O)(=O)Nc1cc(C(F)(F)F)ccc1N1CCOCC1 the Potency was “inactive”. With CCOC(=O)C1=C(CSc2nccn2C)NC(=O)NC1c1ccc(OC)cc1 (configuration not stated) the Potency was “inactive”. With CC(C)(C)CN1C(=O)C(=O)NC[C@H]1Cc1cccc2ccccc12 the Potency was “inactive”. With Cc1cn(C2OC[C@@H](O)[C@@H]2CO)c(=O)[nH]c1=O (some centres not stated) the Potency was “inactive”. In the case of Cn1cccc1C(=O)OCC(=O)NCCc1ccccc1, the Potency was “inactive”. In the case of COc1ccc(Cn2c(=O)cc(C)[nH]c2=S)cc1, the Potency was “inactive”. For Cc1ccc(C(=O)NNC(=O)c2ccc3c(c2)OCCO3)cc1, the Potency was “inactive”. With O=c1[nH]c(/C=C\c2cccc(C(F)(F)F)c2)nc(O)c1[N+](=O)[O-] the Potency was “inactive”. With Cc1ccc(S(=O)(=O)N2CC(C)N(S(C)(=O)=O)C2)cc1 (configuration not stated) the Potency was “inactive”. With CCOC(=O)N1CCC(N2CCOc3ccc(CN4CCC(O)(c5cccnc5)CC4)cc3C2)CC1 the Potency was “inactive”. In the case of NC(=O)c1ncc(C(F)(F)F)cc1Oc1ccc(F)cc1, the Potency was “inactive”. For COC(=O)C1CCCCN1C(=O)c1ccc(OC2CCN(C(C)=O)CC2)c(OC)c1 (configuration not stated), the Potency was “inactive”. In the case of COCC1CCCCN1C(=O)c1cc(COc2ccc(C)c(C)c2)on1 (configuration not stated), the Potency was 20.6 µM (active). In the case of CNC(=S)N/N=C/c1ccc(OCc2ccccc2)c(Br)c1, the Potency was 9.2 µM (active). With COc1cc(C(=O)N2CCN(C(=O)COc3cccc(C)c3)CC2)cc(OC)c1OC the Potency was “inactive”. With CCOc1ccc(S(=O)(=O)N(CC(=O)NCCSCc2ccc(C)cc2)c2ccccc2)cc1 the Potency was “inactive”. With O=C(COC(=O)CCCN1C(=O)c2cccc3cccc(c23)C1=O)NC1CCS(=O)(=O)C1 (configuration not stated) the Potency was “inactive”. With Cc1ccnc(SCC(N)=O)n1 the Potency was “inactive”. In the case of Cc1ccc(NC(=O)N2CCSc3ccccc32)cc1, the Potency was “inactive”. For O=C(C1CCN(CC2CCCCC2)CC1)N1CCCC1, the Potency was “inactive”. In the case of Cc1oc2c(c1C(=O)N1CCOCC1)C(=O)c1ccccc1C2=O, the Potency was 2.59 µM (active). For O=C(CN1CCN(Cc2ccc(Cl)cc2)C1=O)NCc1ccc(F)cc1, the Potency was “inactive”. With COc1cccc(NC(=O)Cn2c3ccc(F)cc3c3nc4n(c(=O)c32)CCS4)c1 the Potency was “inactive”. In the case of CCOC(=O)Cn1nnnc1C, the Potency was “inactive”. With COc1ccc(-c2cn(-c3ccc(C)cc3)c(=O)n2CC(=O)Nc2ccc(OC)c(OC)c2)cc1 the Potency was “inactive”. For O=C(CSc1cccc[n+]1[O-])c1ccc(-c2ccccc2)cc1, the Potency was 0.92 µM (active). With Cc1ccc(-c2csc(NNC(=O)c3ccccc3)n2)cc1 the Potency was 4.11 µM (active). With Cc1ccccc1OCCC(=O)OCC(=O)NCCc1ccc(S(N)(=O)=O)cc1 the Potency was “inactive”. For O=C(Nc1ccccc1Cl)Nn1cnnc1, the Potency was “inactive”. For CCOC(=O)C1CCN(CCC(=O)Nc2cccc(C)c2)CC1, the Potency was “inactive”. For Cc1cccc(NC(=O)c2ccc(S(=O)(=O)N(C)CC3CCCO3)cc2)c1C (configuration not stated), the Potency was “inactive”. With COc1ccc(-c2nn(-c3ccccc3)cc2/C=C\C(=O)N2CCOCC2)cc1[N+](=O)[O-] the Potency was “inactive”. With O=S(O)CNc1ccc(S(=O)(=O)c2ccc(NCS(=O)O)cc2)cc1 the Potency was “inactive”. With COC(=O)[C@@H]1CC2=CC(=O)CC[C@]2(C)[C@@]23O[C@@H]2C[C@@]2(C)[C@@H](CC[C@@]24CCC(=O)O4)[C@H]13 the Potency was “inactive”. With Cc1ccc(CC2CC(=O)N(c3nc(C)cc(C)n3)C2=O)cc1 (configuration not stated) the Potency was “inactive”. For CCC1SC(CC)C(=O)N(CC(=O)NC2CCCCC2)C1=O (configuration not stated), the Potency was “inactive”. With CC(C)C(NC(=O)c1c(F)cccc1F)C(=O)NNC(=O)c1ccccc1 (configuration not stated) the Potency was “inactive”. For CCCC(=O)N1CCC1(C)C(=O)NS(=O)(=O)c1ccc(Cl)cc1 (configuration not stated), the Potency was “inactive”. In the case of COc1ccc(Nc2nc(=O)[nH]nc2C)cc1, the Potency was “inactive”. In the case of Cc1ccc(S(=O)(=O)N2CCN(C(=O)COC(=O)c3c(C)noc3C)CC2)c(C)c1, the Potency was “inactive”. In the case of COc1cccc(CNC(=O)CSc2c3c(nc4cc(Cl)ccc24)CCCC3)c1, the Potency was 23.1 µM (active). With Cc1c(C(=O)NCCN2C(=O)S/C(=C\c3cccs3)C2=O)cccc1[N+](=O)[O-] the Potency was “inactive”. In the case of CSc1ncccc1C(=O)Nc1cccc(S(=O)(=O)N2CCOCC2)c1, the Potency was “inactive”. In the case of COc1ccccc1N1CCN(CC(=O)NC(=O)NCc2ccco2)CC1, the Potency was “inactive”. With Cc1ccc(OCCCC(=O)Nc2ccc(S(=O)(=O)Nc3cc(C)nc(C)n3)cc2)cc1 the Potency was “inactive”. In the case of CCOC(=O)c1ccc(NC(=O)CCn2c(=O)oc3ccccc32)cc1, the Potency was “inactive”. In the case of CC1CCN(c2nc3c(c(=O)[nH]c(=O)n3C)n2CCCc2ccccc2)CC1, the Potency was 16.4 µM (active). In the case of CC(=O)Nc1ccc(S(=O)(=O)Nc2cccc(NC(=O)C(C)(C)C)c2)cc1, the Potency was “inactive”. In the case of COc1ccc(CCNC(=O)C(=O)NCC2OCCN2S(=O)(=O)c2cccs2)cc1OC (configuration not stated), the Potency was “inactive”. In the case of CCOc1cc(/C=C(\C#N)c2nc(-c3cccs3)c(NC(C)=O)s2)ccc1O, the Potency was 2.31 µM (active). In the case of COc1ccc(-n2c(SCC(=O)NCc3cccs3)nnc2-c2ccoc2C)cc1, the Potency was “inactive”. For CCn1c2c(c(=O)n3ncc(C(=O)N4CCN(c5ccccc5)CC4)c13)CN(Cc1ccc(OC)cc1)CC2, the Potency was 16.4 µM (active). With Cc1ccc(C(=O)Nc2ccc(C(=O)O)cc2)cc1S(=O)(=O)Nc1ccccc1 the Potency was “inactive”. In the case of COc1ccc(CN2C(=O)C(CC(=O)NCc3cccc4ccccc34)CC(C(=O)N3CCOCC3)=C2C)cc1 (configuration not stated), the Potency was “inactive”. With CC(C)(C)n1nnnc1C(c1ccc(F)cc1)N1CCN(Cc2ccc3c(c2)OCO3)CC1 (configuration not stated) the Potency was “inactive”. For COc1ccccc1C(=O)NCC(=O)OCC(=O)NNC(=O)c1ccc(Br)cc1, the Potency was “inactive”. In the case of COc1cccc(CNc2nc(NCc3ccccc3OC)nc3ccsc23)c1, the Potency was 9.2 µM (active). In the case of CC[C@]12c3[nH]c4ccc(OC)cc4c3CCN1C(=O)C(CC(=O)NCCN1CCOCC1)C[C@@H]2C(=O)N1CCN(C(=O)C2CC2)CC1 (some centres not stated), the Potency was “inactive”.
Potency means the concentration at half of the fitted maximal effect.
